Some test systems named below: HCT-15 colon; HT29 colon; SNB-75 CNS; SNB-19 CNS; PC-3 prostate; SK-MEL-5 melanoma; UACC-62 melanoma; LOX IMVI melanoma; SK-MEL-28 melanoma; SK-MEL-2 melanoma; EKVX NSCLC; SN12C renal; UO-31 renal; ACHN renal; CAKI-1 renal; A498 renal; CCRF-CEM leukemia; MOLT-4 leukemia; TK-10 renal.
Holding throughout (assay): NCI-60 one-dose screen, 48 h (100 = growth as untreated, 0 = no growth, -100 = all killed)
What all share (details): 10 µM unless noted

The panel holds about 83,000 compounds, 20% with a hit somewhere; the sample as a whole holds those more often.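 How to read the values: 0–100, growth inhibition (40 = 60% inhibited); 0, no net growth; -100 to 0, cell death (-40 = 40% of starting cells died; -100 = all dead).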 Unmarked numbers belong to inactive results. Activity calls are given as the source filed them. The calls were made as follows: active = growth percent below 10; inactive = the rest.

The source of these data is PubChem BioAssay (NCI).

Take `Oc1c(Cl)cc(Cl)c(Cl)c1Cc1c(O)c(Cl)cc(Cl)c1Cl`: the growth with HCT-15 colon was 11.5%; with HT29 colon, 13.1%; with SNB-75 CNS it was 46.9%; with SNB-19 CNS, 23%; in the test on PC-3 prostate it was -6.08% (active); with SK-MEL-5 melanoma it was -72.7% (active). Further, the growth in the test with UACC-62 melanoma is 2.95% (active); in the test on LOX IMVI melanoma it was 26.2%; with SK-MEL-28 melanoma it was 22.4%; with SK-MEL-2 melanoma it was -39.1% (active); in the test on EKVX NSCLC, -4.03% (active); in the test with SN12C renal it was 5.01% (active). Besides, the growth with UO-31 renal is -2.22% (active); in the test on ACHN renal it was 18.4%; in the test with CAKI-1 renal, -18.3% (active); with A498 renal, -17.3% (active); in the test with CCRF-CEM leukemia, 5.78% (active); in the test on MOLT-4 leukemia it was 11.1%.

For the compound `CC(=O)c1nn(-c2ccccc2)c(=Nc2ccccc2)cc1C`, the growth in the test on HCT-15 colon is 93.9%; with HT29 colon, 95.5%; with SNB-75 CNS it was 76.2%; with SNB-19 CNS it was 92.4%; in the test with PC-3 prostate, 80.3%; in the test on SK-MEL-5 melanoma, 98.9%. Moreover, the growth in the test on UACC-62 melanoma is 94.8%; in the test on LOX IMVI melanoma, 98.4%; with SK-MEL-28 melanoma it was 109%; in the test on SK-MEL-2 melanoma it was 114%; in the test on SN12C renal, 97.7%; in the test on UO-31 renal it was 86.2%. Moreover, the growth with TK-10 renal is 104%; in the test on ACHN renal it was 86.7%; in the test with CAKI-1 renal, 99.1%; in the test on A498 renal, 103%; in the test on MOLT-4 leukemia, 94.3%.

For the compound `CCOC(=O)Nc1cc(-c2ccc(C)c(NS(C)(=O)=O)c2)nn2c(C)nnc12`, the growth in the test with HCT-15 colon was 9.95% (active); with HT29 colon, 9.76% (active); in the test with SNB-75 CNS it was 1.74% (active); with SNB-19 CNS, 39.1%; in the test with PC-3 prostate, 23.8%; with SK-MEL-5 melanoma, -57.2% (active). Also, the growth in the test on UACC-62 melanoma is 12.9%; in the test on LOX IMVI melanoma it was -22.7% (active); in the test with SK-MEL-28 melanoma it was 14.3%; in the test on SK-MEL-2 melanoma, 13.5%; with SN12C renal, 32%; in the test with UO-31 renal it was -1.22% (active). In addition, the growth in the test with TK-10 renal is -3.12% (active); with ACHN renal, 8.87% (active); with CAKI-1 renal it was 3.16% (active); in the test on A498 renal it was -7.14% (active); in the test with CCRF-CEM leukemia, 24.5%; in the test on MOLT-4 leukemia, 18.9%.

With `COc1cnc2c(c1)C(=O)c1c-2n(CCCNC2=NCCS2)c(=O)c2cc(F)ccc12`, the growth in the test on HCT-15 colon was 43.3%; with HT29 colon, 22.2%; in the test on SNB-75 CNS, 33.1%; in the test on SNB-19 CNS, 54.6%; with PC-3 prostate, 36.9%; in the test with SK-MEL-5 melanoma, 0.102% (active). The growth with UACC-62 melanoma is 17.4%; with LOX IMVI melanoma, -73.8% (active); in the test with SK-MEL-28 melanoma, 79.2%; in the test with SK-MEL-2 melanoma, 90.7%; in the test on EKVX NSCLC, 67.5%; with SN12C renal, 36.7%. Moreover, the growth in the test with UO-31 renal was 15.9%; in the test on ACHN renal, 6.18% (active); in the test on A498 renal, -52.4% (active); in the test on CCRF-CEM leukemia it was 0.88% (active); in the test on MOLT-4 leukemia it was 0.0786% (active).

For the compound `N#Cc1ncc(-c2ccc(C(F)(F)F)cc2)c(NC2CCCCCC2)n1`, the growth with HCT-15 colon is 57.1%; in the test with HT29 colon, 19.1%; in the test with SNB-75 CNS it was 49.7%; in the test on SNB-19 CNS it was 35.2%; in the test with PC-3 prostate it was 4.57% (active); with SK-MEL-5 melanoma, -6.45% (active). Also, the growth in the test on UACC-62 melanoma is 13.2%; in the test with LOX IMVI melanoma, 32.5%; with SK-MEL-28 melanoma it was 36.5%; in the test on SK-MEL-2 melanoma it was 7.62% (active); in the test with SN12C renal, 19.6%; in the test on UO-31 renal, 5.41% (active). For the same compound, the growth in the test on TK-10 renal is 58.1%; in the test with ACHN renal, -1.84% (active); in the test with CAKI-1 renal it was 56.8%; in the test on A498 renal, 77.6%; in the test on CCRF-CEM leukemia it was 24.8%; with MOLT-4 leukemia, 66.8%.

For the compound `CC1CN(/N=C/c2ccc([N+](=O)[O-])o2)C(=N)O1` (centres undefined), the growth is 97.8% with HCT-15 colon; 108% in the test with HT29 colon; 105% with SNB-75 CNS; 99.7% in the test on SNB-19 CNS; 89.5% in the test on PC-3 prostate; 93.4% with SK-MEL-5 melanoma. In addition, the growth with UACC-62 melanoma is 92.7%; with LOX IMVI melanoma, 95.4%; in the test on SK-MEL-28 melanoma, 115%; in the test with SK-MEL-2 melanoma it was 123%; in the test on EKVX NSCLC it was 104%; in the test with SN12C renal it was 91%. Further, the growth in the test on UO-31 renal is 73.9%; in the test with TK-10 renal, 105%; in the test with ACHN renal, 92.9%; in the test on CAKI-1 renal, 96.4%; with CCRF-CEM leukemia it was 112%; with MOLT-4 leukemia, 107%.

In the case of `CCCCCCCCCCCCCCCCCC1=NC(C)(CO)CO1` (centres undefined), the growth was 92.4% with HCT-15 colon; 92.8% in the test on HT29 colon; 120% in the test on SNB-75 CNS; 101% with SNB-19 CNS; 73.4% with PC-3 prostate; 97.1% in the test with SK-MEL-5 melanoma. Besides, the growth with UACC-62 melanoma was 86.7%; with LOX IMVI melanoma, 98%; in the test with SK-MEL-28 melanoma, 109%; in the test with SK-MEL-2 melanoma, 91.3%; in the test on SN12C renal it was 94.2%; with UO-31 renal it was 76.3%. The growth in the test with TK-10 renal is 87.1%; with ACHN renal it was 91%; in the test with CAKI-1 renal, 85.5%; in the test on A498 renal, 104%; with MOLT-4 leukemia it was 93.8%.

Turning to `CCCCCCCCCCCCC1CCCC(C)C1` (centres undefined), the growth in the test with HCT-15 colon was 97.5%; in the test with HT29 colon, 101%; with SNB-75 CNS, 64.8%; in the test on SNB-19 CNS it was 104%; in the test on PC-3 prostate, 88.8%; in the test on SK-MEL-5 melanoma, 101%. The growth is 102% in the test on UACC-62 melanoma; 99.7% in the test on LOX IMVI melanoma; 88.9% with SK-MEL-28 melanoma; 94.9% in the test with SK-MEL-2 melanoma; 106% in the test on SN12C renal; 87.9% in the test with UO-31 renal. Further, the growth in the test with TK-10 renal was 94.2%; in the test on ACHN renal it was 95.5%; in the test with CAKI-1 renal, 88.2%; in the test on A498 renal, 98.5%.
